Screening data (PubChem BioAssay)
Hits are enriched below; roughly 2.3% of the tested compounds scored in any of these assays.
POLH inh – DNA polymerase eta (human) inhibition | Q9Y253 | recombinant Pol eta, fluorescent DNA replication assay | Potency, µM (doses to about 114 µM), for inactives: top-dose activity change, negative = inhibition, most hits filed as inhibitors | actives 1.2% (n = 390,000) | AID 588591; further: on the % scale 0 is the no-effect control and ±100 the full control effect
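Pol eta at 10 nM preincubated with compounds 15 min at room temperature; reaction started with fluorescent substrate (50 nM final) and read kinetically at 0 and 10 min.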
WRN helicase inh-1 – inhibitors of human WRN helicase; Q14191; WRN helicase unwinding, fluorescent forked duplex, kinetic; Potency, µM (top dose mostly 114 µM), for the others: at the top dose activity change, negative = inhibition, hits mostly inhibitors; actives 0.46% (n = 360,000); AID 651768; further: on the % scale 0 is the no-effect control and ±100 the full control effect; nearly all actives have a fitted effect of over 55% in size
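Enzyme (20 nM final) and test compound sit together 15 min at room temperature before substrate addition. Substrate is a single-forked duplex oligonucleotide (100 nM) labelled with fluorophore and quencher, with 2 mM ATP; helicase unwinding raises red fluorescence, read kinetically.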
POLI inh – inhibitors of human DNA polymerase iota; Q9UNA4; Pol iota fluorescent replication assay, 10 min; Potency, µM (top dose mostly 115 µM), for inactives: top-dose activity, negative = inhibition, actives largely listed as inhibitors; actives 1% (n = 390,000)
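Pol iota at 10 nM preincubated 15 min with compounds at room temperature; reaction started with fluorescent substrate, 50 nM final. Fluorescence read kinetically at 0 and 10 min; buffer-only wells as negative control.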
POLK inh – blocks human DNA polymerase kappa activity; Q9UBT6; purified Pol kappa, fluorescent DNA synthesis assay, 10 min; Potency, µM (highest dose often 107 µM), for the others: at the highest dose activity, negative = inhibition, most hits filed as inhibitors; actives 0.53% (n = 400,000); further: on the % scale 0 is the no-effect control and ±100 the full control effect
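Kinetic fluorescence readout at 0 and 10 min followed reaction start with substrate at 50 nM final. Beforehand, enzyme (10 nM Pol kappa) stood 15 min with compound at room temperature; buffer-only wells were negative controls.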
POLB inh – inhibitors of human DNA polymerase beta; Potency, µM (series often up to 114 µM), inactives show top-dose activity change, negative = inhibition, hits mostly inhibitors; Pol beta primer extension/strand displacement, fluorescence kinetic; actives 1.3% (n = 340,000); P06746; further: on the % scale 0 is the no-effect control and ±100 the full control effect
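Values derive from four-parameter Hill fits of normalized kinetic data: reads at 0 and 10 min following addition of 50 nM substrate to 10 nM Pol beta preincubated 15 min with compound.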
WRN helicase inh-2 – WRN helicase inhibition, cherry-pick retest | shares compounds with WRN helicase inh-1 | WRN helicase DNA unwinding, fluorescence kinetic | Potency, µM (doses to about 57.1 µM), for the others: at the top dose activity, negative = inhibition, usual class: inhibitors | actives 63% (n = 610) | AID 720497; further: nearly all actives have a fitted effect of over 65% in size
TO displacement – binds DNA, flagged in WRN inhibitor counterscreen. AID 720499. actives 10% (n = 610). thiazole orange DNA binding displacement, fluorescence. shares compounds with WRN helicase inh-1. Potency, µM (titrated, usually from 57.1 µM), for inactives: at the top dose activity change, negative = inhibition, usual class: inhibitors;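 further: drop in dye fluorescence marks compound binding to DNA; on the % scale 0 is the no-effect control and ±100 the full control effect; nearly all actives have a fitted effect of over 60% in size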
BLM helicase inh – counter-screen for WRN helicase inhibitors: human BLM helicase inhibition. shares compounds with WRN helicase inh-1. Recombinant BLM helicase DNA unwinding, red fluorescence. Potency, µM (top dose mostly 57.1 µM), inactives show at the highest dose activity change, negative = inhibition, usual class: inhibitors. actives 60% (n = 610). AID 720503; further: nearly all actives have a fitted effect of over 60% in size
Target sequence (P54132 whole entry, looked up): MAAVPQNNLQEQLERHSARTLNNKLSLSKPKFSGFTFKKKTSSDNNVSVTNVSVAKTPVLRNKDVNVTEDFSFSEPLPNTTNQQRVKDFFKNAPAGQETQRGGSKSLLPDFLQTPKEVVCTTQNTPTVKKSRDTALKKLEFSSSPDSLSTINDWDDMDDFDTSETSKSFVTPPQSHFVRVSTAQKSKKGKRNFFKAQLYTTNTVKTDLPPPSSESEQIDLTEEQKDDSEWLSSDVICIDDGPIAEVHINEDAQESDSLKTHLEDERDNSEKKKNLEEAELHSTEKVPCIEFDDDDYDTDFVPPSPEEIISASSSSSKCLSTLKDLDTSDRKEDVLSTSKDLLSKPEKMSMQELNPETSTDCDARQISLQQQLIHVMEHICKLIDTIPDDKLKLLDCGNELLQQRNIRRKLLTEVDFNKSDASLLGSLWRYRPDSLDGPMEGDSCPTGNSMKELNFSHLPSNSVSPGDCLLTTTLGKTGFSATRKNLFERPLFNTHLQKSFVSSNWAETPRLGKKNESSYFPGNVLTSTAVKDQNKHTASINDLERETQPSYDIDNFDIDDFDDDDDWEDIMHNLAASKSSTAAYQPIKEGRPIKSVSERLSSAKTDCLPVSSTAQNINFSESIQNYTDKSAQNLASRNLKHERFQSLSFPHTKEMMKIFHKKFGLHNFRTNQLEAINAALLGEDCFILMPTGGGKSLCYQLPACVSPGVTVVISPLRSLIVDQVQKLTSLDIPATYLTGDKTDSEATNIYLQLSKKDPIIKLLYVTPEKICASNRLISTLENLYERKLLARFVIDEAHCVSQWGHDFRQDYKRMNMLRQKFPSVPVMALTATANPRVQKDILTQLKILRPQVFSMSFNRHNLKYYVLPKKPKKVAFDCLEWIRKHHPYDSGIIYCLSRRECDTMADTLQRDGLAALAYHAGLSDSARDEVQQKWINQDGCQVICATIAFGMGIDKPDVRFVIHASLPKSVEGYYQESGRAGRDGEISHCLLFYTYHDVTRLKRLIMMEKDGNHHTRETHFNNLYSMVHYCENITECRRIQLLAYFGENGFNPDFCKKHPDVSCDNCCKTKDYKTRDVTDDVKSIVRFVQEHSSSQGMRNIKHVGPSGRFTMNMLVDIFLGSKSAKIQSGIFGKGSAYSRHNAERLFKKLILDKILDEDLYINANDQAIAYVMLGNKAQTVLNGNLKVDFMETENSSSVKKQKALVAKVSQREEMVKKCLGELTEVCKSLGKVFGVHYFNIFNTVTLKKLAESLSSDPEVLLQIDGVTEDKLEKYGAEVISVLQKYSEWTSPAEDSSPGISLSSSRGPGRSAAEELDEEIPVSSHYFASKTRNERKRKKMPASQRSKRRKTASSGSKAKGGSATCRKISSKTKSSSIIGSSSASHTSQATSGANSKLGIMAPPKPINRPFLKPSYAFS
The depositor's hits bear a star; i = inactive; ? = inconclusive; · = no result given; [ ] = remark or other dose. The call rests on the fitted dose curve; in most records, active means well fitted curve in the direction sought with a large enough effect; inconclusive means small, poorly fitted or top-dose-only effect, or another doubt; inactive means no such curve, though single readings can be large; an effect the other way counts as inactive or inconclusive. Potency means the concentration at half of the fitted maximal effect.

SMILES | POLH inh | WRN helicase inh-1 | POLI inh | POLK inh | POLB inh | WRN helicase inh-2 | TO displacement | BLM helicase inh
COCCN1C(=O)/C(=C/c2ccc(OCc3ccc(C(=O)O)cc3)c(OC)c2)SC1=Nc1ccccc1 | 28µM* | ? | 5% | -3% | 50µM* | 27µM* | ? | 27µM*
COc1ccccc1/C=C/c1cncc(/C=C/c2ccccc2OC)c1 | · | · | 8% | -19% | · | · | · | ·
Cc1ccc(Cc2nc3ccccc3nc2SCC(=O)Nc2ccc3c(c2)OCO3)cc1 | -7% | · | 20% | -4%[60.1 µM] | 0% | · | · | ·
Cc1ccc(C(=O)Nc2cccc(-c3cnc4ccccc4n3)c2)cc1 | -11% | -1% | 26% | 0%[60.1 µM] | 36% | · | · | ·
NC(=O)COc1ccc(/C=C2\C(=O)ON=C2c2ccccc2)cc1 | 5% | 40µM* | 20% | 3% | · | 19µM* | ? | ?
CCOC(=O)C1=C(C)N=c2sc(=Cc3ccc(OCC(=O)O)cc3)c(=O)n2C1c1ccc(Cl)cc1 (centres undefined) | · | ? | · | · | · | 7.6µM* | 357% | 3.4µM*
Cc1ccc(-c2[nH]c(-c3ccc(C(=O)O)cc3)nc2-c2ccccc2)cc1 | -3% | ? | -2% | -20% | 3% | 24µM* | -28% | ?
CCn1c(CSc2n[nH]c(N)n2)nc2cc(C(=O)O)ccc21 | ? | 89µM* | 50µM* | -17% | ? | 24µM* | 2% | 24µM*
Cc1cc(=O)oc2cc(Oc3ccc(C(N)=O)cc3[N+](=O)[O-])ccc12 | -9% | ? | ? | -20% | 12% | ? | -9% | -17%
Cc1cccc(N=C2C(=O)Nc3c(Cl)cccc32)c1 | -4% | 1% | ? | -12% | 2% | · | · | ·
CC(NC(=O)COC(=O)/C=C/c1ccc([N+](=O)[O-])cc1)c1ccccc1 (centres undefined) | -35% | ? | 89µM* | ? | 29% | -3% | -4% | -7%
O=C1NN(c2ccccc2)C(=O)/C1=C\c1ccccc1 | -7% | -8% | ? | -18% | 1% | · | · | ·
NC(C(=O)O)(c1ccc(P(=O)(O)O)cc1)C1CC1 (centres undefined) | · | · | · | 7%[19.4 µM] | · | · | · | ·
Cc1cc(C)cc(-c2nnc(SCC(=O)c3ccc4c(c3)OCCO4)o2)c1 | -10% | -2% | 8% | -7% | 1% | · | · | ·
CCC(C(=O)OCC(=O)Nc1cc(OC)ccc1OC)c1ccccc1 (centres undefined) | 3% | -1% | -5% | -13% | -11% | · | · | ·
Nc1ccccc1C(=O)/C=C/c1ccc2c(c1)OCO2 | -20% | -10% | -3% | 8% | 3% | · | · | ·
COc1ccc2cc3c(N)c(C(=O)NCc4ccco4)sc3nc2c1 | ? | -18% | ? | ? | 3% | · | · | ·
CCS(=O)(=O)c1nn2c(N)c(/C=C3/C=CC(=O)C(OC)=C3)c(=O)nc2s1 | ? | -25% | -9% | -26% | 6% | · | · | ·
CCc1sc(C(C2C(=O)CC(C)(C)CC2=O)C2C(=O)CC(C)(C)CC2=O)cc1[N+](=O)[O-] | ? | 32µM* | ? | -12% | ? | 22µM* | 19µM* | 22µM*
COC(=O)c1sc(NC(=O)c2ccc(Cn3cc(Cl)cn3)o2)c(C#N)c1C | ? | ? | ? | ? | ? | -19% | -25% | ?
ClC(Cl)(c1nnnn1-c1ccccc1)c1nnnn1-c1ccccc1 | 2% | 6.3µM* | 14µM* | -5% | 3% | ? | 2% | ?
COc1cc(NC(=O)c2ccccc2)ccc1NC(=O)c1cc2ccccc2o1 | -17% | 16% | 58% | 4% | 3% | · | · | ·
N#CC1C(=O)c2ccccc2C1c1ccccc1 (centres undefined) | 12% | 13µM* | ? | -8% | · | -14% | 2% | -15%
CCn1nc(C(=O)OCC(=O)Nc2ncc(Cl)c(C)c2Cl)c2ccccc2c1=O | ? | ? | ? | -12% | -7% | -29% | -12% | ?
Cc1ccc(C(=O)C[n+]2cccc3cccc(O)c32)cc1 | · | · | 35% | -6% | · | · | · | ·
SMILES | POLH inh | WRN helicase inh-1 | POLI inh | POLK inh | POLB inh | WRN helicase inh-2 | TO displacement | BLM helicase inh
Cc1ccc(CC#N)c(-c2c(CC#N)ccc(C)c2C)c1C | -15% | -3% | · | · | · | · | · | ·
Oc1c(C(c2ccccc2)N2CCOCC2)ccc2ccccc12 (centres undefined) | -4% | 28µM* | 97% | -7% | · | ? | -20% | -24%
O=S(=O)(Cc1ccccc1)N(O)c1ccccc1 | -7% | ? | 71% | -4% | 9% | 1% | -7% | 0%
COc1ccc(CN(C#N)c2nc(SC)nc(N(C)C)n2)cc1 | ? | 100µM* | 89µM* | ? | 2% | -7% | -9% | -9%
N#C/C(=C/c1ccc(N2CCCCC2)o1)C(=O)Nc1ccc2ccccc2c1 | ? | ? | ? | -14% | ? | ? | i | 22µM*
Cc1ccc2c(Br)cc(Br)c(O)c2n1 | · | · | · | -4%[19.4 µM] | · | · | · | ·
CCOC(=O)C1=C(C)N=c2sc(=Cc3cc(Cl)c(OCC(=O)O)c(Cl)c3)c(=O)n2C1c1cccc(OC)c1 (centres undefined) | · | 79µM* | · | · | · | 30µM* | 21% | ?
Nc1nc(SCc2ccc([N+](=O)[O-])cc2)c2ncn([C@@H]3O[C@H](CO)[C@H](O)[C@H]3O)c2n1 | 0%[57.1 µM] | · | -6%[58.9 µM] | · | -3%[57.1 µM] | · | · | ·
c1ccc(Nc2nc(NCc3ccco3)nc3nccnc23)cc1 | · | · | -14% | 8% | · | · | · | ·
COc1cc(/C=N/NC(=O)c2ccc3c(c2)OCCO3)c(Br)c(Br)c1O | ? | ? | ? | 89µM* | ? | ? | -24% | ?
COc1ccc(CCn2c3c(c(=O)[nH]c2=S)CN(Cc2ccccc2)CN3)cc1OC | · | · | ? | -17% | · | · | · | ·
COc1ccc(-c2csc(NC(=S)NC(=O)c3cccs3)n2)cc1OC | 20µM* | ? | ? | -11% | ? | ? | ? | ?
Cc1nc2c(cc1C(=O)N/N=C/c1ccc(O)c(O)c1)c(=O)n(C)c(=O)n2C | ? | ? | ? | -26% | 45µM* | ? | -4% | ?
CC(C)(C)n1ncc2c(=O)n(Cc3ccc(SC(F)(F)F)cc3)cnc21 | · | · | 13% | 10% | · | · | · | ·
COc1cc(/C=N/Nc2nc(Nc3ccccc3)nc(-n3nc(C)cc3C)n2)cc(OC)c1OC | -25% | ? | -14% | -34% | -3% | 6.8µM* | 78% | 2.7µM*
